# Where “and” joins values, the source holds several entries; their conditions need not be identical. Equal entries are not always repeated. About 83,000 compounds went through this panel and 20% of them were active in at least one assay; those are over-represented in the sample as a whole.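 Each cell line was grown in a 96-well plate and treated with one concentration of compound for 48 hours. Values below 10 were considered active.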 Calls of active or inactive are those of the source.
# Legend:
# Assay in all cases: NCI-60 one-dose screen, 48 h (100 = growth as untreated, 0 = no growth, -100 = all killed)
# Settings in all cases: 10 µM unless noted
# TK-10 renal = system: TK-10 renal
# SK-MEL-2 melanoma = system: SK-MEL-2 melanoma
# SN12C renal = system: SN12C renal
# UO-31 renal = system: UO-31 renal
# ACHN renal = system: ACHN renal
# CAKI-1 renal = system: CAKI-1 renal
# A498 renal = system: A498 renal
# CCRF-CEM leukemia = system: CCRF-CEM leukemia
# MOLT-4 leukemia = system: MOLT-4 leukemia
# RPMI-8226 leukemia = system: RPMI-8226 leukemia
# OVCAR-8 ovarian = system: OVCAR-8 ovarian
# OVCAR-5 ovarian = system: OVCAR-5 ovarian
# OVCAR-4 ovarian = system: OVCAR-4 ovarian
# SK-OV-3 ovarian = system: SK-OV-3 ovarian
# IGROV1 ovarian = system: IGROV1 ovarian
# OVCAR-3 ovarian = system: OVCAR-3 ovarian
# NCI/ADR-RES ovarian = system: NCI/ADR-RES ovarian
# SR leukemia = system: SR leukemia
# HS 578T breast = system: HS 578T breast
smiles,measurement,setting,value
CC(C)=CCc1cc(C2COc3cc4c(c(O)c3C2=O)C=CC(C)(C)O4)c(O)cc1O (stereo not drawn),growth,TK-10 renal,-14.3% [100 µM] (active) and -100% [100 µM] (active)
CC(/C=N/N1C(=O)c2ccccc2C1=O)c1ccccc1 (stereo not drawn),growth,SK-MEL-2 melanoma,110% (inactive)
same,growth,SN12C renal,99.6% (inactive)
same,growth,UO-31 renal,88.1% (inactive)
same,growth,TK-10 renal,113% (inactive)
same,growth,ACHN renal,97.4% (inactive)
same,growth,CAKI-1 renal,83.6% (inactive)
same,growth,A498 renal,98% (inactive)
same,growth,CCRF-CEM leukemia,110% (inactive)
same,growth,MOLT-4 leukemia,106% (inactive)
same,growth,RPMI-8226 leukemia,97.9% (inactive)
same,growth,OVCAR-8 ovarian,101% (inactive)
same,growth,OVCAR-5 ovarian,103% (inactive)
same,growth,OVCAR-4 ovarian,112% (inactive)
same,growth,SK-OV-3 ovarian,108% (inactive)
same,growth,IGROV1 ovarian,98.6% (inactive)
same,growth,OVCAR-3 ovarian,113% (inactive)
same,growth,NCI/ADR-RES ovarian,113% (inactive)
NC(=O)CC1OC(=O)Cc2cc3c(c(O)c21)C(=O)c1c(O)cccc1C3=O (stereo not drawn),growth,TK-10 renal,57.5% [100 µM] (inactive)
COC(=O)C(C(=O)C(=O)NC1Nc2ccc(C)cc2S1)c1nc2ccc(Cl)cc2[nH]c1=O (stereo not drawn),growth,TK-10 renal,113% [100 µM] (inactive) and 71.4% [100 µM] (inactive)
Nc1ccccc1SC1CC(=O)N(c2cccc3ccccc23)C1=O (stereo not drawn),growth,SK-MEL-2 melanoma,92.6% (inactive)
same,growth,SN12C renal,98.3% (inactive)
same,growth,UO-31 renal,68.6% (inactive)
same,growth,TK-10 renal,113% (inactive)
same,growth,ACHN renal,97.5% (inactive)
same,growth,CAKI-1 renal,79.7% (inactive)
same,growth,A498 renal,88.8% (inactive)
same,growth,MOLT-4 leukemia,83.5% (inactive)
same,growth,SR leukemia,88% (inactive)
same,growth,RPMI-8226 leukemia,86.3% (inactive)
same,growth,OVCAR-8 ovarian,92.2% (inactive)
same,growth,OVCAR-5 ovarian,101% (inactive)
same,growth,OVCAR-4 ovarian,93.6% (inactive)
same,growth,IGROV1 ovarian,99.1% (inactive)
same,growth,OVCAR-3 ovarian,101% (inactive)
same,growth,HS 578T breast,97.9% (inactive)
same,growth,NCI/ADR-RES ovarian,96.1% (inactive)
CCO/C=N\C1=C(C#N)SC2=N/C(=C\c3ccc(OC)cc3)C(=O)N21,growth,TK-10 renal,92.7% [100 µM] (inactive) and 103% [100 µM] (inactive)
CCC(C)C1(O)OC2CC3(C)OC(=CC3=O)/C(C)=C\C3OC(=O)C1(C)C32 (stereo not drawn),growth,TK-10 renal,41.8% [100 µM] (inactive) and -90.7% [100 µM] (active)
CC(C)=CCc1c(OC(=O)c2c(C)cc(O)cc2O)cc(CO)c(CO)c1O,growth,TK-10 renal,1.66% [100 µM] (active) and -100% [100 µM] (active)
Cc1ccc(/C=N/Nc2ccccn2)s1,growth,TK-10 renal,147% [100 µM] (inactive) and 60.9% [100 µM] (inactive)
CC1OC(Oc2c(-c3cc(O)c(O)c(O)c3)oc3cc(O)cc(O)c3c2=O)C(O)C(O)C1O (stereo not drawn),growth,TK-10 renal,90.9% [100 µM] (inactive) and 92.6% [100 µM] (inactive)
NC1N=C(c2ccc(Cl)cc2)C2=C(N1)c1ccccc1CC2 (stereo not drawn),growth,TK-10 renal,76.2% [100 µM] (inactive) and -97.6% [100 µM] (active)
Cn1c2c(c3ccccc3c1=O)C(=O)c1ccccc1-2,growth,TK-10 renal,-92.2% [100 µM] (active) and -100% [100 µM] (active)
O=C(NC1=NC2C=CC([N+](=O)[O-])=CC2S1)C(=O)Nn1c(=S)[nH]c2ccccc2c1=O (stereo not drawn),growth,TK-10 renal,7.66% [100 µM] (active) and 13.1% [100 µM] (inactive)
COc1cc(C)c2c(c1C=O)Oc1c(c(C)c(O)c3c1C(O)OC3=O)OC2=O (stereo not drawn),growth,TK-10 renal,-0.673% [100 µM] (active) and 99.4% [100 µM] (inactive)
N#Cc1c(N)oc(-c2cccc([N+](=O)[O-])c2)c1C#N,growth,TK-10 renal,-44.5% [100 µM] (active) and -69.6% [100 µM] (active)
COc1ccc2c(c1)N(C(C)=O)CN1C(=O)CCC21 (stereo not drawn),growth,TK-10 renal,93% [100 µM] (inactive) and 101% [100 µM] (inactive)
C=CCNC1=C2C[C@@H](C)C[C@@H](OC)[C@@H](OC(=O)CCCN)[C@H](C)/C=C(\C)[C@@H](OC(N)=O)[C@H](OC)/C=C\C=C(/C)C(=O)NC(=CC1=O)C2=O,growth,TK-10 renal,-57.4% [100 µM] (active) and -99.4% [100 µM] (active)
N#CC1(C#N)N[C@@H](c2ccsc2)[C@H]2C(=O)N(c3ccccc3)C(=O)[C@H]21,growth,TK-10 renal,55.7% [100 µM] (inactive) and 30.9% [100 µM] (inactive)
COc1cc2c3cc1Oc1c(OC)c(OC)cc4c1C(Cc1ccc(O)c(c1)-c1cc(ccc1OC)CC3N(C)CC2)N(C)CC4 (stereo not drawn),growth,TK-10 renal,-41.8% [100 µM] (active) and -97% [100 µM] (active)
COc1ccc2nc(N/N=C/c3ccc(C)s3)cc(C)c2c1,growth,TK-10 renal,-94.1% [100 µM] (active) and -97.3% [100 µM] (active)
CNC(=S)/C(=N\Nc1nc[nH]c1C(N)=O)C(N)=S,growth,TK-10 renal,5.27% [100 µM] (active) and 4.34% [100 µM] (active)
COc1ccc(-c2nc3ccccc3c(=S)n2OC(C)=O)cc1,growth,TK-10 renal,47% [25 µM] (inactive) and -21.7% [25 µM] (active)
Cc1ccc(NC(=O)/C(Cc2cc(=O)oc3cc(O)ccc23)=N\NC(C)(C)C)cc1C,growth,TK-10 renal,103% [100 µM] (inactive) and 101% [100 µM] (inactive)
COc1ccc(/C=C2/NC(=S)N=C2Cl)cc1,growth,TK-10 renal,92.7% [100 µM] (inactive) and -42.1% [100 µM] (active)
C=C1C(=O)OC2/C=C(\CO)CC/C=C(\CO)CC(OC(=O)C(C)C)C12 (stereo not drawn),growth,TK-10 renal,-97% [100 µM] (active) and -96.5% [100 µM] (active)
Cc1cc2nn(C3CCCO3)nc2cc1C (stereo not drawn),growth,TK-10 renal,81.3% [100 µM] (inactive) and 101% [100 µM] (inactive)
COc1ccc(-c2coc3c4c(ccc3c2=O)OCO4)cc1OC,growth,TK-10 renal,54.4% [100 µM] (inactive) and 6.05% [100 µM] (active)
CC1OC23CCCCC2C(C#N)(C#N)C1(C#N)C(=N)O3 (stereo not drawn),growth,TK-10 renal,36.7% [100 µM] (inactive)
O=C(O)c1n[nH]nc1Cl,growth,TK-10 renal,98.7% [100 µM] (inactive) and 107% [100 µM] (inactive)
CCOc1cc2c(cc1O)/C(=N/NS(=O)(=O)c1ccc(C)cc1)C[C@@H]1[C@@H]2CC[C@]2(C)[C@@H](O)CC[C@@H]12,growth,TK-10 renal,-22.6% [100 µM] (active)
CN(C)c1ccc(/C=N/n2c(-c3ccccc3)nc3ccccc3c2=O)cc1,growth,TK-10 renal,101% [100 µM] (inactive) and 30.4% [100 µM] (inactive)
O=C(Nc1cccc(NC(=O)C(=O)C2CCC3=C(Sc4ccccc4N3)C2=O)n1)C(=O)C1CCC2=C(Sc3ccccc3N2)C1=O (stereo not drawn),growth,TK-10 renal,103% [100 µM] (inactive) and 15.7% [100 µM] (inactive)
COc1ccc2nc(NC(=O)/C(C#N)=C/c3ccccc3)sc2c1,growth,TK-10 renal,52.5% [100 µM] (inactive) and -23.1% [100 µM] (active)
COC(=O)C(/C(=N/NC(N)=O)C(=O)Nc1ccc(C)cc1)c1nc2ccc([N+](=O)[O-])cc2[nH]c1=O (stereo not drawn),growth,TK-10 renal,111% [100 µM] (inactive) and 43.2% [100 µM] (inactive)
CCC1OC2(C)CC(C#N)(C#N)C1(C#N)C(=N)O2 (stereo not drawn),growth,TK-10 renal,92.1% [100 µM] (inactive)
CNC(=S)c1nnsc1N,growth,TK-10 renal,103% [100 µM] (inactive) and 37.1% [100 µM] (inactive)
COC(=O)C(C(=O)C(=O)Nc1c(C)cccc1C(C)(C)C)c1nc2ccc(Cl)cc2[nH]c1=O (stereo not drawn),growth,TK-10 renal,141% [100 µM] (inactive) and 105% [100 µM] (inactive)
Cc1cc(N(CCC#N)CCC#N)ccc1/C=N/NC(=O)c1cc(Cl)ccc1O,growth,TK-10 renal,76.6% [100 µM] (inactive) and 12.3% [100 µM] (inactive)
NNc1[nH]c(=S)[nH]c1C(N)=O,growth,TK-10 renal,121% [100 µM] (inactive) and 111% [100 µM] (inactive)
CCn1c2c(c3ccccc3c1=O)C(=O)c1ccccc1-2,growth,TK-10 renal,73.6% [100 µM] (inactive) and -93.6% [100 µM] (active)
COC(=O)C(Cc1nc2ccccc2[nH]c1=O)C(=O)C(=O)Nc1cc(C(F)(F)F)ccc1Cl (stereo not drawn),growth,TK-10 renal,-90.1% [100 µM] (active) and 0.262% [100 µM] (active)
O=C1c2ccccc2-c2c1c1ccccc1c(=O)n2CCO,growth,TK-10 renal,41.8% [100 µM] (inactive) and 3.35% [100 µM] (active)
COc1cc([C@H]2OC[C@H]3[C@@H]2CO[C@@H]3c2cc(OC)c3c(c2)OCO3)cc(OC)c1OC,growth,TK-10 renal,33.1% [100 µM] (inactive) and 24.9% [100 µM] (inactive)
COC(=O)/C(=N\NC(=S)NN)C(C(=O)OC)C(=O)C(=O)Nc1cccc(C(F)(F)F)c1 (stereo not drawn),growth,TK-10 renal,155% [100 µM] (inactive) and 108% [100 µM] (inactive)
CC1(C)C2CCC1(CS(=O)(=O)O)C(=O)C2 (stereo not drawn),growth,OVCAR-4 ovarian,95.1% (inactive)
same,growth,HS 578T breast,112% (inactive)

# Source: PubChem BioAssay (NCI)
